Data: PubChem BioAssay (NCI)
The panel holds about 79,000 compounds, 15% with a hit somewhere; the sample as a whole holds those more often. Active and inactive are the calls of the source. Rule as the data show it: active = growth inhibition above about 70%; inactive = the rest.

Tests used:
[1] = NCI Yeast Anticancer Drug Screen. Data for the rad50 strain (AID 155);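 also: 0% = growth of vehicle-only cultures of the same strain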; conditions: S. cerevisiae rad50 strain growth inhibition, hits give high values
Procedure, shortened: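 Inhibition values express reduced yeast growth in compound-treated cultures relative to vehicle-treated controls.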

[2] = NCI Yeast Anticancer Drug Screen. Data for the mec2-1 strain (AID 157); conditions: S. cerevisiae mec2-1 strain, hits give high values
Procedure, shortened: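 Yeast mec2-1 mutant treated with compound. Readout: growth inhibition vs vehicle controls.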

[3] = NCI Yeast Anticancer Drug Screen. Data for the sgs1 mgt1 strain (AID 161);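 also: 0% = growth of cultures given vehicle only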; conditions: S. cerevisiae sgs1 mgt1 strain, hits give high values
Procedure, shortened: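 Mutant yeast exposed to compound; growth scored against vehicle-only wells.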

[4] = NCI Yeast Anticancer Drug Screen. Data for the cln2 rad14 strain (AID 165);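 also: 0% = growth equal to vehicle treated cultures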; conditions: S. cerevisiae cln2 rad14 strain, hits give high values
Procedure, shortened: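 cln2 rad14 yeast strain; compound exposure; growth inhibition read vs vehicle controls.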

[5] = NCI Yeast Anticancer Drug Screen. Data for the bub3 strain (AID 167); conditions: S. cerevisiae bub3 mutant strain, hits give high values
Procedure, shortened: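 Steps: expose the mutant yeast strain to compound; grow alongside vehicle-treated cultures; measure growth; express inhibition against the vehicle cultures.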

[6] = NCI Yeast Anticancer Drug Screen. Data for the mlh1 rad18 strain (AID 175); conditions: S. cerevisiae mlh1 rad18 strain growth inhibition, hits give high values
Procedure, shortened: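 Yeast w/ defined DNA-repair lesions; compound exposure; growth vs vehicle controls → % inhibition.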

[7] = at 5.0 µM (retest, dose inferred, filed as 0.5)
[8] = at 50.0 µM (retest, dose inferred, filed as 5.0)

Measured: growth inhibition

CS/C(=N\N=C(/C)c1ccccn1)N1CCN(c2ccccn2)CC1
active: [1]; at 50.0 µM 98.1% | [2]; at 50.0 µM 82.2% | [3]; [8] 96% | [3]; at 50.0 µM 98.6% | [4]; [8] 84% | [5]; [8] 94% | [5]; at 50.0 µM 91.2% | [6]; [8] 98% | [6]; at 50.0 µM 87.5%
inactive: [1]; [7] 1% | [1]; [8] 22% | [2]; [7] -1% | [2]; [8] 14% | [3]; [7] -1% | [4]; [7] -5% | [4]; at 50.0 µM 64.2% | [5]; [7] -7% | [6]; [7] -8%

CCCCCCCCNc1ncnc2c1cnn2C
active: [2]; [8] 83% | [3]; [8] 85% | [4]; at 50.0 µM 98.8% | [5]; [8] 87% | [5]; at 50.0 µM 97.8% | [6]; [8] 86%
inactive: [1]; [7] -2% | [1]; [8] 69% | [1]; at 50.0 µM 48.6% | [2]; [7] 4% | [2]; at 50.0 µM 43% | [3]; [7] -2% | [3]; at 50.0 µM 54.8% | [4]; [7] -9% | [4]; [8] 61% | [5]; [7] 1% | [6]; [7] 18% | [6]; at 50.0 µM 49.9%

Cc1cc(Cc2cccc(Cl)c2)ccc1O
inactive: [1]; [7] -8% | [2]; [7] -34% | [3]; [7] -2% | [4]; [7] -21% | [5]; [7] -20% | [6]; [7] -8%
active: [1]; [8] 99% | [1]; at 50.0 µM 99.5% | [2]; [8] 99% | [2]; at 50.0 µM 99.7% | [3]; [8] 99% | [3]; at 50.0 µM 99.3% | [4]; [8] 99% | [4]; at 50.0 µM 99.4% | [5]; [8] 99% | [5]; at 50.0 µM 99.6% | [6]; [8] 99% | [6]; at 50.0 µM 99.5%

O=C(CCCN1CCc2[nH]c3cc(F)ccc3c2C1)c1ccc(F)cc1
inactive: [1]; [7] -11% | [2]; [7] -12% | [2]; at 50.0 µM 68% | [3]; [7] -7% | [4]; [7] -9% | [5]; [7] -30% | [6]; [7] 12%
active: [1]; [8] 97% | [1]; at 50.0 µM 84.8% | [2]; [8] 98% | [3]; [8] 98% | [3]; at 50.0 µM 90% | [4]; [8] 94% | [4]; at 50.0 µM 84.4% | [5]; [8] 98% | [5]; at 50.0 µM 91.7% | [6]; [8] 99% | [6]; at 50.0 µM 85.6%

Cc1cc(N=O)c(NO)cc1C
active: [1]; at 50.0 µM 95.8% | [2]; at 50.0 µM 79.7% | [3]; at 50.0 µM 79.7% | [5]; at 50.0 µM 92.5% | [6]; [8] 81% | [6]; at 50.0 µM 88.8%
inactive: [1]; [7] 3% | [1]; [8] 29% | [2]; [7] 16% | [2]; [8] 29% | [3]; [7] 6% | [3]; [8] 22% | [4]; [7] 2% | [4]; [8] 16% | [4]; at 50.0 µM 65.7% | [5]; [7] 28% | [5]; [8] 61% | [6]; [7] 18%

Cc1ccc(C)c2c3c([nH]c12)-c1ccccc1CC3
inactive: [1]; [7] 1% | [1]; [8] 3% | [2]; [7] -3% | [2]; [8] 2% | [3]; [7] -4% | [3]; [8] 10% | [4]; [7] -1% | [4]; [8] 7% | [5]; [7] 0% | [5]; [8] 4% | [6]; [7] 6% | [6]; [8] 9%
active: [1]; at 50.0 µM 98.5% | [2]; at 50.0 µM 92.8% | [3]; at 50.0 µM 83.5% | [4]; at 50.0 µM 80% | [5]; at 50.0 µM 96.7% | [6]; at 50.0 µM 94.8%

Cc1ccc(Cl)cc1NC(=O)N(C)CCOC(=O)Nc1cccc(Cl)c1
active: [1]; [8] 95% | [1]; at 50.0 µM 88.7% | [2]; [8] 97% | [2]; at 50.0 µM 91% | [3]; [8] 97% | [3]; at 50.0 µM 92.9% | [4]; [8] 97% | [4]; at 50.0 µM 90% | [5]; [8] 94% | [5]; at 50.0 µM 92.3% | [6]; [8] 98% | [6]; at 50.0 µM 90.5%
inactive: [1]; [7] 32% | [2]; [7] 31% | [3]; [7] 41% | [4]; [7] 22% | [5]; [7] 23% | [6]; [7] 41%

Cc1cccc(Cl)c1NC(=O)/C=C/c1ccccc1
inactive: [1]; [7] 41% | [1]; [8] 44% | [1]; at 50.0 µM -22.1% | [2]; [7] 44% | [2]; [8] 44% | [2]; at 50.0 µM -6.05% | [3]; [7] -1% | [3]; [8] 23% | [3]; at 50.0 µM 1.1% | [4]; [7] 29% | [4]; [8] 6% | [4]; at 50.0 µM -1.6% | [5]; [7] 27% | [5]; [8] 39% | [5]; at 50.0 µM 8.6% | [6]; [7] 35% | [6]; [8] 48% | [6]; at 50.0 µM -6.65%

O=C(NCCN1CCCC1)c1cn2c(ccc3sc4ccccc4c(=O)c32)n1
inactive: [1]; [7] 29% | [1]; at 50.0 µM 66% | [2]; [7] 21% | [2]; at 50.0 µM 49.6% | [3]; [7] 19% | [3]; at 50.0 µM 46% | [4]; [7] 19% | [4]; [8] 54% | [4]; at 50.0 µM 37.2% | [5]; [7] 20% | [5]; at 50.0 µM 25.9% | [6]; [7] 26% | [6]; at 50.0 µM 20.4%
active: [1]; [8] 89% | [2]; [8] 71% | [3]; [8] 77% | [5]; [8] 76% | [6]; [8] 81%

Cc1cccc2c1Oc1ccccc1C2N1C(=O)/C(=C/c2ccccc2Cl)SC1=S (stereo not given)
active: [1]; [7] 99% | [1]; [8] 74% | [2]; [7] 99% | [3]; [7] 100% | [4]; [7] 96% | [5]; [7] 99% | [5]; [8] 74% | [6]; [7] 99% | [6]; [8] 72%
inactive: [1]; at 50.0 µM 60.1% | [2]; [8] 48% | [2]; at 50.0 µM 29.1% | [3]; [8] 29% | [3]; at 50.0 µM 38.4% | [4]; [8] 1% | [4]; at 50.0 µM 16.4% | [5]; at 50.0 µM 12.6% | [6]; at 50.0 µM 64.2%
